Source: PMC5540273 (PLoS ONE, 2017)

Tests used:
Conditions in all cases: concentration: 1 μM, replicates: in singlicate; n = 1
PIP5K1A = system: PIP5K1A
PIP5K1C = system: PIP5K1C
PIP5K2B = system: PIP5K2B
PIP5K2C = system: T1, PIP5K2C
T1 construct: gene PIP4K2C

PKAC-alpha = system: T2, PKAC-alpha
T2 construct: gene PRKACA

PKAC-beta = system: T3, PKAC-beta
T3 construct: gene PRKACB

PKMYT1 = system: PKMYT1
PKN1 = system: PKN1
PKN2 = system: PKN2
PLK1 = system: PLK1
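Note: KINOMEscan kinase panel screen.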

SMILES	%Inh (PIP5K1A) [%]	%Inh (PIP5K1C) [%]	%Inh (PIP5K2B) [%]	%Inh (PIP5K2C) [%]	%Inh (PKAC-alpha) [%]	%Inh (PKAC-beta) [%]	%Inh (PKMYT1) [%]	%Inh (PKN1) [%]	%Inh (PKN2) [%]	%Inh (PLK1) [%]
O=C(Nc1n[nH]c2cc(-c3cccs3)ccc12)C1CC1 [SB-731284]	21	96.7	15	35	0	0	0	5	0	64
Nc1ncc(-c2ccc3nccc(-c4ccncc4)c3c2)cc1S(=O)(=O)N1CCCCC1 [GSK1693850]	0	40	0	62	1	0	0	9	0	76
Nc1ncc(-c2cn[nH]c2)c2scc(-c3ccc4c(c3)CCN4C(=O)Cc3ccccc3)c12 [GSK2593067]	0	30	0	0	20	19	0	12	9	0
Fc1cc(Cl)ccc1Nc1ccnc2cc(-c3ccc(CN4CCOCC4)o3)ccc12 [GW560109]	0	44	31	75	8	37	0	100	0	0
Cc1cc(-c2c(-c3ccc(F)cc3)ncn2CCCN2CCOCC2)nc(N)n1 [SB-222517]	0	0	0	0	26	16	4	0	10	12
CN(c1ccc(F)c(NC(=O)c2cccc(OC(C)(C)C#N)c2Cl)c1)c1ccc2nc(NC(=O)C3CC3)sc2n1	34	0	3	0	17	0	4	4	0	0
Cl.N#CCc1ccc(Nc2nccc(Nc3ccc(Oc4ccccc4)cc3)n2)cc1 [GW639905]	26	34	20	78	0	0	0	39	0	0
CC(=O)Nc1cn2nc(Oc3cccc(NC(=O)c4cccc(C(F)(F)F)c4)c3)ccc2n1	11	5	0	32	8	52	0	0	23	0
CC(C)(C)c1ccc(C(=O)Nc2cn3cc(-n4ccnc4)ccc3n2)cc1	2	4	0	95.3	37	0	0	10	0	0
N#CC1(c2cccc(C(=O)Nc3cccc(Oc4ccc5nc(NC(=O)C6CC6)sc5n4)c3)c2)CC1	3	59	0	23	34	0	0	0	0	13
COc1cc(Nc2nccc(N3CCC(NS(=O)(=O)c4ccc(NC(C)=O)cc4)CC3)n2)cc(OC)c1OC [GSK1379825]	11	56	0	77	0	0	40	16	0	4
COc1cccc(NC(=O)NCCNc2ccnc(Nc3ccc(F)cc3)n2)c1 [GSK1379879]	40	63	13	29	0	0	1	12	0	0
CN1CCN(Cc2ccc(NC(=O)Nc3ccc(N(C)c4ccnc(Nc5ccc(CS(C)(=O)=O)cc5)n4)cc3)cc2)CC1.Cl [GW827654]	74	0	69	78	0	23	10	41	0	7
Cl.Cl.NCC(NC(=O)c1cc(-c2cccnc2)c(-c2ccnc3[nH]ccc23)s1)c1ccccc1 (stereo not drawn) [GSK1323434]	29	80	10	65	95.7	91.2	10	0	0	2
O=C1NC(=O)C(c2ccccc2Cl)=C1Nc1cccc(Cl)c1 [SB-342409]	11	15	13	5	0	0	27	100	0	0
c1ccc(Oc2ccc(Nc3ccnc4cc(-c5ccc(CN6CCCCC6)o5)ccc34)cc2)nc1 [GW567143]	9	47	0	48	2	0	0	0	0	5
CN(c1ccc(NC(=O)N2CCN(CCCN3CCOCC3)CC2)cc1)c1ccnc(Nc2ccc(CS(C)(=O)=O)cc2)n1.Cl [GW830899]	0	26	32	55	0	29	25	0	0	3

SMILES	%Inh (PIP5K1A) [%]	%Inh (PIP5K1C) [%]	%Inh (PIP5K2B) [%]	%Inh (PIP5K2C) [%]	%Inh (PKAC-alpha) [%]	%Inh (PKAC-beta) [%]	%Inh (PKMYT1) [%]	%Inh (PKN1) [%]	%Inh (PKN2) [%]	%Inh (PLK1) [%]
CN(C)CCNS(=O)(=O)c1ccc(-c2ccnc3[nH]ccc23)cc1 [GSK977620]	8	32	0	0	98.4	97.7	14	9	56	0
Cc1ccc(NC(=O)c2ccc(Cl)c(Cl)c2)cc1-c1ccc(C(=O)Nc2ccncc2)cc1 [GSK1398460]	0	0	0	0	13	7	31	1	15	0
Cl.Cl.NC(CNC(=O)c1cc(Br)c(-c2ccnc3[nH]ccc23)s1)c1ccccc1 (stereo not drawn) [GSK1322949]	74	85	86	57	98.4	97.2	16	14	33	15
Cc1nn2c(=O)cc(N3CCO[C@H](C)C3)nc2n1Cc1cccc(Cl)c1Cl [GSK2373693]	0	83	4	0	23	14	62	43	0	0
Cn1cc(-c2ccc3c(c2)CCN3C(=O)Cc2cc(F)cc(C(F)(F)F)c2)c2c(N)ncnc21 [GSK2635225]	27	28	2	15	6	0	0	6	0	8
CNc1nccc(-c2ccc3c(N)n[nH]c3c2)n1 [GSK2206003]	54	60	32	35	23	4	4	0	0	6
COc1cccc2c(-c3ccncc3)c(-c3ccc(F)cc3)nn12 [GW468513]	0	64	6	26	23	31	0	6	0	0
CSc1ccc(NC2=C(c3ccc(Cl)cc3)C(=O)NC2=O)cc1 [SB-317658]	0	0	43	0	16	16	10	7	9	4
COc1ccc(C)c(Nc2ccnc(Nc3ccc(-c4cnc[nH]4)cc3)n2)c1.Cl [GW784041]	0	33	33	67	8	22	2	0	0	11
O=C(Nc1n[nH]c2nc(-c3ccccc3)ccc12)C1CC1 [SB-708999]	46	84	12	34	4	0	0	11	0	16
CN(c1ccc2c(c1)nc(NCc1ccccc1)n2C)c1ccnc(Nc2ccc(CS(C)(=O)=O)cc2)n1.Cl [GW811603]	23	44	0	79	0	0	0	0	0	0
Cc1ccc(O)cc1Nc1ccnc2cc(-c3ccc(CN4CCCCC4)o3)ccc12 [GW557777]	0	0	0	0	5	0	0	0	0	0
CCNC(=O)/C=C/c1n[nH]c2cc(Sc3ccccc3C(=O)NC)ccc12	0	0	33	0	4	21	30	0	17	0
COc1ccc(NC(=O)c2ccoc2)cc1-c1ccc(C(=O)NCC2CC2)cc1 [GW810437]	7	0	0	0	15	15	0	0	0	50
CC(C)NCC(Cc1ccccc1)NC(=O)c1cc(Br)c(-c2ccnc3[nH]ccc23)s1.Cl.Cl (stereo not drawn) [GSK1383281]	14	49	17	37	99.4	99	0	40	57	0
Cc1ccc(NC(=O)c2ccnc(N3CCCCC3)c2)cc1-c1ccc(C(=O)NCC2CC2)cc1 [GW775610]	0	5	0	14	0	10	8	0	0	0
